From PubChem BioAssay

assay: Pseudomonas biofilm growth suppression – PAO1 strain, BacTiter-Glo luminescence, LB-PBS, primary screen (AID 1144); conditions: P. aeruginosa PAO1 biofilm, 12 h, higher = more signal; call rule not given here

z-score, inactive:
[N-]=[N+]=Nc1ccccc1C[C@@]1(C(=O)NCC(O)CO)N=C(c2ccc(OCCCO)cc2)O[C@@H]1c1ccccc1 (some centres undefined) 0.557
C=C(CCCC)/C(=C/C[C@H](OC(=O)c1ccncc1)c1cccc(OCCO)c1)c1cnc2ccccc2c1 0.124
COCCOC(=O)N1C(=O)[C@@]2(c3cc(C#Cc4ccc(OC)cc4)ccc31)[C@H](c1ccc(OCCO)cc1)N1[C@H](c3ccccc3)[C@H](c3ccccc3)OC(=O)[C@H]1[C@@H]2C(=O)NC[C@H](O)c1ccccc1 -0.367
CCOC(=O)C1=CC[C@@H](c2ccc(OC)cc2)N(S(=O)(=O)c2ccc(C)cc2)[C@H]1c1ccc(C)cc1 0.12
COCCOC(=O)N1C(=O)[C@@]2(c3cc(C#CCCO)ccc31)[C@H](c1ccc(OCCO)cc1)N1[C@H](c3ccccc3)[C@H](c3ccccc3)OC(=O)[C@H]1[C@@H]2C(=O)N1CCCCCCC1 0.542
COC(=O)[C@@]1(Cc2ccc(F)cc2)[C@H]2c3cc(C(=O)N4CCCC4)n(Cc4cc(F)cc5c4OCOC5)c3C[C@H]2CN1C(=O)c1ccccc1 0.403
C=C(CCCC)/C(=C/C[C@H](OC(=O)c1ccncc1)c1ccc(OCCO)cc1)c1cnc2ccccc2c1 0.15
C=CCOC(=O)[C@@H]1[C@H]2C(=O)O[C@H](c3ccccc3)[C@H](c3ccccc3)N2[C@H](c2ccc(OCCOC(=O)[C@H]3C[C@H]4C(=O)N5CCC[C@H]5C(=O)N4[C@H]3c3cccc(OCCO)c3)cc2)[C@@]12C(=O)Nc1ccc(I)cc12 -0.699
COc1ccc([Si](C)(C)[C@H]2[C@H](CC(=O)N3Cc4ccccc4C[C@H]3CO)O[C@@]3(C(=O)N(C)c4c(Br)cc(C)cc43)[C@@H]2C)cc1 -0.324
CCCC[C@H]1OB(O)C[C@H]2C1=C(COc1ccccc1)C[C@H]1C(=O)C=CC(=O)[C@H]12 -0.327
COCCOC(=O)N1C(=O)[C@@]2(c3cc(C#CCC(C(=O)OC)C(=O)OC)ccc31)[C@H](C(=O)Nc1nc3ccccc3s1)[C@H]1C(=O)O[C@H](c3ccccc3)[C@H](c3ccccc3)N1[C@@H]2c1ccc(O)cc1 0.446
COC(=O)[C@@]1(Cc2ccc(OC)cc2)[C@H]2c3cc(C(=O)N4CCCC4)n(Cc4ccc(Cl)c(C(F)(F)F)c4)c3C[C@H]2CN1C(=O)c1ccccc1 0.237
Cc1ccc(F)cc1S(=O)(=O)N[C@H]1CCN(Cc2ccc(OC(C)C)cc2)C1 0.434
COCCOC(=O)N1C(=O)[C@@]2(c3cc(C#CCNC(N)=O)ccc31)[C@H](C(=O)Nc1nc3ccccc3s1)[C@H]1C(=O)O[C@H](c3ccccc3)[C@H](c3ccccc3)N1[C@@H]2c1ccccc1OCCO -0.264
CCCCC(O)C1C=CC2C(=O)N(c3ccccc3)C(=O)C2N1Nc1ccc([N+](=O)[O-])cc1 (centres undefined) -2.08
CCCN1C(=O)[C@@]2(c3ccc([N+](=O)[O-])cc3)CC(=O)N(CC34CC5CC(CC(C5)C3)C4)[C@@H]2c2ccc(CO)cc21 0.312
O=C1C=C(c2ccccc2)C(=O)C2=C1CC([C@H]1Oc3ccccc3S(=O)(=O)N3CCC[C@@H]13)=CC2 0.497
O=C1[C@H]2C=C(I)[C@H](C[C@@H]2OCCCCCCO)[C@@]12CO2 -0.04
N#Cc1ccc(-c2cccc(=O)o2)cc1 -0.131
N#Cc1ccc(NN2C(C(O)C3CC=CCC3)C=CC3C(=O)N(c4ccccc4)C(=O)C32)cc1 (centres undefined) -1.34
COC(=O)C(CC#Cc1ccc2c(c1)[C@]1(C(=O)N2)[C@H](c2ccc(OCCO)cc2)N2[C@H](c3ccccc3)[C@H](c3ccccc3)OC(=O)[C@H]2[C@@H]1C(=O)N1CCCCCCC1)C(=O)OC -1.14
COCCOC(=O)N1C(=O)[C@@]2(c3ccccc31)[C@H](c1ccc(O)cc1)N1[C@H](c3ccccc3)[C@H](c3ccccc3)OC(=O)[C@H]1[C@@H]2C(=O)N1CCCCCCC1 -1.17
COc1ccc(C(O)C2C=CC3C(=O)N(c4ccccc4)C(=O)C3N2Nc2ccc([N+](=O)[O-])cc2)c2ccccc12 (centres undefined) -0.557
O=C1c2ccccc2[C@@]2(Cc3ccccc3N(Cc3ccccc3)C2=O)[C@H](c2ccc(CO)cc2)N1Cc1ccccc1Cl -1.09
